We go through ten compounds from PubChem BioAssay (Tox21).

Experiment [1] in a line: qHTS assay to identify small molecule antagonists of the androgen receptor (AR) signaling pathway using the MDA cell line in the presence of 0.5 nM R1881 - cell viability counter screen (AID 1259242). Also: nearly all actives have a fitted effect of over 45% in size. The procedure, abridged:
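Live-cell protease fluorescence, CellTiter-Fluor, 30 min at 37C. Cells: MDA-kb2, 3,000/well, preincubated 5 hr. Compounds plus 0.5 nM R1881 final, 16 hr, 37C, 0% CO2.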
(In general: Quantitative high-throughput screening tests each substance at several concentrations.)

The target of experiment [2] is Androgen receptor (Homo sapiens) (UniProt P10275). Description: qHTS assay to identify small molecule antagonists of the androgen receptor (AR) signaling pathway using the MDA cell line in the presence of 0.5 nM R1881 (AID 1259243). Also: nearly all actives have a fitted effect of over 50% in size. The procedure, abridged:
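MDA-kb2, MMTV-luc (AR/GR elements); 3,000 cells/well; cpd + 0.5 nM R1881 final; 16 hr 37C, 0% CO2; ONE-Glo 30 min RT; luminescence.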

The target in experiment [3] is Estrogen receptor (Homo sapiens) (UniProt P03372). Description: qHTS assay to identify small molecule antagonists of the estrogen receptor alpha (ER-alpha) signaling pathway using the BG1 cell line in the presence of 0.1 nM 17-beta-estradiol (AID 1259244). Also: nearly all actives have a fitted effect of over 50% in size. The procedure, abridged: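 Luminescence after ONE-Glo (30 min, room temperature) measured ERE-luciferase activity in VM7Luc4E2 cells treated 22 h with compound and 0.1 nM final 17beta-estradiol as stimulator.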
Estrogen receptor (Homo sapiens), sequence (P03372 whole entry, looked up): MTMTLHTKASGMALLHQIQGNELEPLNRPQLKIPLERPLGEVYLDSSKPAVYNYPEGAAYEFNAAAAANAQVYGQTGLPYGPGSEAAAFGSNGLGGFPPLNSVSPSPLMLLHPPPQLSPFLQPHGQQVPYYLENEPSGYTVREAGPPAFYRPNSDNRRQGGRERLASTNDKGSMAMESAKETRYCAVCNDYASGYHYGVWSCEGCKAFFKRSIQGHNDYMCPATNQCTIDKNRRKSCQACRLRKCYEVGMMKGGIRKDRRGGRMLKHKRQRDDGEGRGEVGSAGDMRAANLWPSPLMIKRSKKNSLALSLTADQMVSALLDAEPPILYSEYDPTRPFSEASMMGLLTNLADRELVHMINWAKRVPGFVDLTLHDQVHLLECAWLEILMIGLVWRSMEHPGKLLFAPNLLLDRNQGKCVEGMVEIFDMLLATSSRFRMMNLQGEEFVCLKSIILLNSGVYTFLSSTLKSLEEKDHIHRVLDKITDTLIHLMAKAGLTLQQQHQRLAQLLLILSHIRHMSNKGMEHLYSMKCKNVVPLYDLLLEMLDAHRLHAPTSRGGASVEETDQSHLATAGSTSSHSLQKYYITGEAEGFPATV

Experiment [4] in a line: qHTS assay to identify small molecule HDAC inhibitors (AID 1259364).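 Also: wild-type HCT-116 cells with endogenous class I/II HDAC activity; top concentration of the series differs between compounds; nearly all actives have a fitted effect of over 45% in size.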 The procedure, abridged:
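HCT-116 (wild type), 1,500 cells/well, overnight; compound 2 hr 37C 5% CO2; HDAC-Glo I/II reagent 30 min RT; luminescence readout.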

A short description of experiment [5]: qHTS assay to identify small molecule HDAC inhibitors - cell viability counter screen (AID 1259365). Also: series mostly up to about 92 µM; nearly all actives have a fitted effect of over 50% in size. In a few lines:
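Luminescence from CellTiter-Glo, developed 30min at room temperature, reports viability of wild-type HCT-116 cells treated 2hr with compounds at 37 C and 5% CO2 after overnight plating.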

A short description of experiment [6]: qHTS assay to identify small molecule agonists of the sonic hedgehog signaling (Shh) pathway - cell viability counter screen (AID 1259366). Also: nearly all actives have a fitted effect of over 50% in size. In a few lines:
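Cytotoxicity counter screen run in the same wells as the Shh reporter assay. NIH/3T3 cells carrying a Gli1 response element–driven luciferase were treated with DMSO-dissolved compounds for 24hr, and live-cell protease activity was measured with CellTiter-Fluor.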

Experiment [7] in a line: qHTS assay to identify small molecule antagonists of the sonic hedgehog signaling (Shh) pathway - cell viability counter screen (AID 1259367). Also: nearly all actives have a fitted effect of over 55% in size. In a few lines:
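Conditioned medium drove Shh signaling in 3T3 Gli1-Luc cells exposed to compounds at 37C and 5% CO2. Viability was determined from CellTiter-Fluor fluorescence, with reagent incubated 1 hr after 23 hr of treatment.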

The nature of experiment [8]: qHTS assay to identify small molecule agonists of the sonic hedgehog signaling (Shh) pathway (AID 1259368; calls by dose curve;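 also: NIH/3T3-derived 3T3Gli1-Luc cells carrying a stable Gli1-driven firefly luciferase reporter; series mostly up to about 92 µM; nearly all actives have a fitted effect of over 15% in size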). The procedure, abridged:
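Read-out: firefly luciferase luminescence from a Gli1 response element reporter stably integrated in NIH/3T3-derived 3T3Gli1-Luc cells, measured 30 min at room temperature after reagent addition. Compound exposure lasted 24 hr at 37 C, 5% CO2.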

Experiment [9] in a line: qHTS assay to identify small molecule antagonists of the sonic hedgehog signaling (Shh) pathway (AID 1259369; calls by dose curve; also: nearly all actives have a fitted effect of over 45% in size). The procedure, abridged:
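Luminescence readout: firefly Luc under Gli1 response element in 3T3Gli1-Luc cells (NIH/3T3 clone). Antagonist mode, stimulation by conditioned medium; compound exposure 24hr at 37 C, 5% CO2.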

Experiment [10] has as its target Estrogen receptor beta (Homo sapiens) (UniProt Q92731). Description: qHTS assay to identify small molecule agonists of the estrogen receptor beta (ER-beta) signaling pathway (AID 1259377; active = well fitted activation curve with a large enough effect in the signal ratio in the repeat runs, not every such curve was filed as active; the % refers to the signal ratio; also: potency is read from the fitted curve at half-maximal effect). In a few lines:
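HEK293T ER-beta-UAS-bla; 2% charcoal-stripped FBS; cells pre-incubated 6 hr, compound 16 hr, 37C/5% CO2; LiveBLAzer B/G FRET substrate 2 h RT; fluorescence intensity read.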

Experiment [11] can be described thus: qHTS assay to identify small molecule agonists of the androgen receptor (AR) signaling pathway in the presence of an antagonist - cell viability counter screen (AID 1259379).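 Also: MDA-kb2 human breast cancer cells carrying an MMTV luciferase reporter; series mostly up to about 92 µM; nearly all actives have a fitted effect of over 25% in size.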 In a few lines: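 Viability counter screen: CellTiter-Fluor fluorescence, measured in the same wells as the luciferase read-out. MDA-kb2 cells, 3,000/well, with nilutamide at 3.0uM final and compounds at 15 concentrations, 16 hr at 37C, 0% CO2.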

Experiment [12] addresses Androgen receptor (Homo sapiens) (UniProt P10275). Description: qHTS assay to identify small molecule agonists of the androgen receptor (AR) signaling pathway in the presence of an antagonist (AID 1259381; calls by dose curve; also: nearly all actives have a fitted effect of over 15% in size; also: potency is read from the fitted curve at half-maximal effect). In a few lines: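 Luciferase read-out (ONE-Glo, 30min room temperature) in MDA-kb2 MMTV-reporter cells; agonist mode run in presence of AR antagonist nilutamide, 3.0uM final. Compounds tested as 15-point series, 16hr exposure at 37C, 0% CO2.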

A short description of experiment [13]: qHTS assay to identify small molecule antagonists of the estrogen receptor beta (ER-beta) signaling pathway - cell viability counter screen (AID 1259382). Also: series mostly up to about 92 µM; nearly all actives have a fitted effect of over 55% in size. In a few lines: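 Luminescent ATP read-out (CellTiter-Glo, 30 min, RT) taken in the same wells as the bla reporter assay. HEK293T ER-beta-UAS-bla cells in 2% charcoal-stripped FBS were exposed to compounds with 1nM E2 for 16 hr at 37C.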

Experiment [14] deals with Estrogen receptor (Homo sapiens) (UniProt P03372). Description: qHTS assay to identify small molecule agonists of the estrogen receptor alpha (ER-alpha) signaling pathway in the presence of an antagonist (AID 1259383; calls by dose curve; also: nearly all actives have a fitted effect of over 15% in size; also: potency is read from the fitted curve at half-maximal effect; as to activation: top concentration of the series differs between compounds). In a few lines:
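Luciferase luminescence (ONE-Glo, 30min at room temperature) measured in VM7Luc4E2 cells after 22hr compound exposure at 15 concentrations, with 10.0nM ICI-182,780 final present; cells express endogenous ER-alpha and carry four EREs upstream of luciferase.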

A short description of experiment [15]: qHTS assay to identify small molecule agonists or antagonists of the thyroid stimulating hormone receptor (TSHR) signaling pathway - wild type cell line counter screen (AID 1259384; calls by dose curve). The procedure, abridged:
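Wild-type HEK293 cells were plated 18 h at 37 C/5% CO2, pin-dosed with compound plus Ro20-1724 medium, held 30 min at room temperature, then given cAMP-d2 and anti-cAMP-cryptate; fluorescence was read after 1 h. Fifteen concentrations, triplicate.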

A short description of experiment [16]: qHTS assay to identify small molecule antagonists of the estrogen receptor alpha (ER-alpha) signaling pathway using the BG1 cell line in the presence of 0.1 nM 17-beta-estradiol - cell viability counter screen (AID 1259241). Also: nearly all actives have a fitted effect of over 40% in size. In a few lines:
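VM7Luc4E2, 4,000 cells/well, phenol red-free medium + 10% charcoal-stripped FBS; 24 hr plating; cpd + 0.1 nM E2 final, 22 hr 37C/5% CO2; CellTiter-Fluor 30 min, fluorescence.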

In experiment [17] the target is Estrogen receptor beta (Homo sapiens) (UniProt Q92731). Description: qHTS assay to identify small molecule antagonists of the estrogen receptor beta (ER-beta) signaling pathway (AID 1259378; active = well fitted inhibition curve with a large enough effect in the signal ratio in the repeat runs, not every such curve was filed as active; the % refers to the signal ratio). In a few lines: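 ER-beta-UAS-bla HEK293T (GripTite) cells in 2% charcoal-stripped FBS medium were preincubated 6 hr at 37C, dosed with compound, then stimulated with 1 nM E2 (final) for 16 hr; beta-lactamase reporter read by B/G FRET fluorescence after 2 hr substrate loading.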
Estrogen receptor beta (Homo sapiens), sequence (Q92731 whole entry, looked up): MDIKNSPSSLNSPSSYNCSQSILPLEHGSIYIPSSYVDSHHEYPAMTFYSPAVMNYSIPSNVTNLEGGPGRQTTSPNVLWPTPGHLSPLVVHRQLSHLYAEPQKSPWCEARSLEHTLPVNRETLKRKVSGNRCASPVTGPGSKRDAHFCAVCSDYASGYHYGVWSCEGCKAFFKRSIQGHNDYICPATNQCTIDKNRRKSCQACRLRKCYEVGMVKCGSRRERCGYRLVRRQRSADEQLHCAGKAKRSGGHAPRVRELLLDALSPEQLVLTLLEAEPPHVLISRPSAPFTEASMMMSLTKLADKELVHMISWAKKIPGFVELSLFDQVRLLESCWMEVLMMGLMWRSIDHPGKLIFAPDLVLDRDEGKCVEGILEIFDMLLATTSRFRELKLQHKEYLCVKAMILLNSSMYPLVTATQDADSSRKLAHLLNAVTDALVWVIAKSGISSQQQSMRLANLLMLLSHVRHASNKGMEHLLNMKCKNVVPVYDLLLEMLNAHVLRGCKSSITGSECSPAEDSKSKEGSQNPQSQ

The nature of experiment [18]: qHTS assay to identify small molecule agonists of the estrogen receptor beta (ER-beta) signaling pathway - cell viability counter screen (AID 1259380). Also: nearly all actives have a fitted effect of over 30% in size. The procedure, abridged: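 Luminescence read-out (CellTiter-Glo, 30 min, room temp) taken in the same wells as the beta-lactamase reporter assay; ER-beta-UAS-bla HEK293T cells exposed to DMSO-dissolved compounds for 16 hr at 37C in 2% charcoal-stripped FBS medium.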

Experiment [19] has as its target Thyrotropin receptor (Homo sapiens) (UniProt P16473). Description: qHTS assay to identify small molecule antagonists of the thyroid stimulating hormone receptor (TSHR) signaling pathway (AID 1259385; calls by dose curve; also: nearly all actives have a fitted effect of over 20% in size). In a few lines: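 TSHR-HEK293 cells were plated and held 18 h at 37C/5% CO2, then given compound plus Ro20-1724 and stimulated with TSH at 1.5 ng/mL final. After 30 min at room temperature, cAMP was detected with cAMP-d2/anti-cAMP-cryptate (1 h) by fluorescence.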

A short description of experiment [20]: qHTS assay to identify small molecule phospholipidosis (PLD) inducers (AID 1259344; active = well fitted curve in the direction sought with a large enough effect; an effect the other way counts as inactive or inconclusive). In a few lines:
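After 4 h attachment on collagen I, HepG2 cells were dosed with compound alongside LipidTOX Red, kept 24 h at 37 C, fixed, and imaged for lamellar phospholipid pits.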

Inconclusive results are not listed. Activity calls are given as the source filed them. Unless noted, calls follow the shape of the dose curve; as a rule, active = well fitted curve in the direction sought with a large enough effect in the repeat runs; inconclusive = weak or mixed curves; inactive = no such curve, though single readings can be large; an effect the other way counts as inactive or inconclusive.

Androgen receptor (Homo sapiens), sequence (P10275 whole entry, looked up): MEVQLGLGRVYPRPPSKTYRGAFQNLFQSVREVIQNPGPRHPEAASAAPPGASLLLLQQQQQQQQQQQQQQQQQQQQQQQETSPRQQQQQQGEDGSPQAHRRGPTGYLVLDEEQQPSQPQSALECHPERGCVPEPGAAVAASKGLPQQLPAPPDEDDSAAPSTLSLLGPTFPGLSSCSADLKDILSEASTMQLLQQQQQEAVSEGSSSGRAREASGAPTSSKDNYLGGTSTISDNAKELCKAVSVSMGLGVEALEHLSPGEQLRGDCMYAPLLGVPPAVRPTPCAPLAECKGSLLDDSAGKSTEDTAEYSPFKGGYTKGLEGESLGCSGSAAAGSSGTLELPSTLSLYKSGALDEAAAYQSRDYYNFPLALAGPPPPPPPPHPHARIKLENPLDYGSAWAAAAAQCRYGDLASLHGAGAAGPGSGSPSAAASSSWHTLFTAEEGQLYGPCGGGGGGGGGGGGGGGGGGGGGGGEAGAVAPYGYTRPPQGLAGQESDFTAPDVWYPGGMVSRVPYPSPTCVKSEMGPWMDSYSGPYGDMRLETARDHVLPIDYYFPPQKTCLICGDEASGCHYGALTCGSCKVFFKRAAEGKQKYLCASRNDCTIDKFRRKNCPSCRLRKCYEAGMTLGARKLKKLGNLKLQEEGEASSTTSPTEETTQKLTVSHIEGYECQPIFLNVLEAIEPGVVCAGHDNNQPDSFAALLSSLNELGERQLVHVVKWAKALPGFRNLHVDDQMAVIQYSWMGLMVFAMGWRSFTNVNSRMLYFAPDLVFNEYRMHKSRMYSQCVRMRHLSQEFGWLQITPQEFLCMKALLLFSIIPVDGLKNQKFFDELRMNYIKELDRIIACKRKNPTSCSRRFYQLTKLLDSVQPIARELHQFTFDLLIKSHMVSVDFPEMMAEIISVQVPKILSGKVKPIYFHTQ
Thyrotropin receptor (Homo sapiens), sequence (P16473 whole entry, looked up): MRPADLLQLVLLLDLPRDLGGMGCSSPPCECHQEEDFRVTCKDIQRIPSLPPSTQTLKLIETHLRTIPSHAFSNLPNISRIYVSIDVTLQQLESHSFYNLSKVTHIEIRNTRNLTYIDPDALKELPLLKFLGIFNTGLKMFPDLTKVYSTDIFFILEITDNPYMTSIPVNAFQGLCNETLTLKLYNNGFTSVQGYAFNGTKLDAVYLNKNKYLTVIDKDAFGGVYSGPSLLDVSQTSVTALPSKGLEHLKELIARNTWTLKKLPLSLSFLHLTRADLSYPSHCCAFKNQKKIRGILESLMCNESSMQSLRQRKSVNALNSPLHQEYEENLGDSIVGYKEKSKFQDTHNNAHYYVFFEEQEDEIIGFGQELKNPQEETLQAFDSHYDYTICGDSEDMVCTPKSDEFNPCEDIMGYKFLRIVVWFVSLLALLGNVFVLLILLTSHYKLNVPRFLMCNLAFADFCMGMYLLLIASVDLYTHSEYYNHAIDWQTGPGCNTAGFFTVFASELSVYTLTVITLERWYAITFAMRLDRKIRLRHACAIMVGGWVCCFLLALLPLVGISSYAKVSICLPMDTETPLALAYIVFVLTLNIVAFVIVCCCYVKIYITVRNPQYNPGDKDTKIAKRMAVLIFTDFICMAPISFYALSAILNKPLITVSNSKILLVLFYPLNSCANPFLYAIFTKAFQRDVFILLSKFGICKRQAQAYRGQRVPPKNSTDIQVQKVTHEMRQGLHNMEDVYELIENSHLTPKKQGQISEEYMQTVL

With `CCC(=O)O[C@@H]1C=C2CCC3C(CCC4(C)C3CC[C@@H]4OC(=O)CC)C2CC1` (some centres undefined), the Potency result in [1], in experiment [2], in experiment [3], in [4], in experiment [5] and in experiment [6] was “inactive” in each case. Moreover, the Potency result in experiment [7], in experiment [8], in [9], in experiment [11] and in [13] was “inactive” each time. In addition, the Potency in [10] is 298 nM (active); in [12], 188 nM (active); in experiment [14], 531 nM (active). The call in [15] was inactive.

For `CCCN(CCC)c1c([N+](=O)[O-])cc(C(C)C)cc1[N+](=O)[O-]`, the Potency entry in experiment [16], in [3], in [4], in experiment [5], in [6] and in experiment [7] was “inactive” in each case. In addition, the Potency entry in experiment [8], in experiment [9], in [10], in experiment [17], in experiment [11] and in experiment [18] was “inactive” each time. Besides, the Potency entry in experiment [13], in experiment [14] and in experiment [19] was “inactive” in each case. The compound was classed as inactive in experiment [15].

Regarding `O=C(O)COc1cc(Cl)c(Cl)cc1Cl`, the Potency entry in experiment [16], in experiment [2], in [4], in experiment [5], in [6] and in experiment [7] was “inactive” throughout. Besides, the Potency result in experiment [8], in experiment [9], in experiment [17], in experiment [11], in [18] and in experiment [12] was “inactive” in each case. In addition, the Potency entry in experiment [13] and in experiment [19] was “inactive” each time. In addition, in experiment [15], the result was inactive.

For `CCOP(=S)(OCC)SCSc1cc(Cl)ccc1Cl`, the Potency entry in [16], in experiment [3], in experiment [4], in [5], in experiment [6] and in experiment [7] was “inactive” each time. Also, the Potency entry in [9], in experiment [11], in [18], in experiment [13], in experiment [14] and in [19] was “inactive” throughout. In experiment [15], the result was inactive.

As to `O=C(O)c1ccc(=O)[nH]c1`, the Potency entry in [16], in experiment [2], in [3], in experiment [4], in [5] and in experiment [6] was “inactive” in each case. Besides, the Potency entry in experiment [7], in experiment [9], in [11], in experiment [18], in experiment [12] and in experiment [14] was “inactive” each time. In addition, in experiment [19], the Potency result was “inactive”. Besides, the compound was called inactive in [15].

Turning to `C[N+]1(CCF)[C@@H]2CC[C@H]1CC(OC(=O)C(O)(c1ccccc1)c1ccccc1)C2` (some centres undefined), the Potency result in experiment [1], in [3], in experiment [4], in experiment [6], in experiment [7] and in experiment [8] was “inactive” each time. Further, the Potency entry in [9], in experiment [11], in [18], in [13], in experiment [14] and in experiment [19] was “inactive” each time. Also, the result in experiment [20] and in experiment [15] was inactive.

In the case of `C=CCOC(=O)C(C)(C)OC(=O)c1cc(-n2c(=O)cc(C(F)(F)F)n(C)c2=O)ccc1Cl`, the Potency entry in experiment [1], in [4], in [5], in [6], in [7] and in experiment [8] was “inactive” each time. Besides, the Potency result in [9], in experiment [17], in experiment [11], in [13] and in experiment [14] was “inactive” each time.

Regarding `COC(=O)C1(O)c2ccccc2-c2ccccc21`, the Potency entry in experiment [1], in experiment [3], in experiment [4], in experiment [5], in experiment [6] and in experiment [7] was “inactive” each time. The Potency result in experiment [8], in experiment [9], in [10], in experiment [17], in experiment [11] and in experiment [18] was “inactive” each time. In addition, the Potency entry in experiment [12], in experiment [13], in experiment [14] and in experiment [19] was “inactive” in each case. The outcome in experiment [15] was inactive.

On to `C[C@]12CC[C@H]3[C@@H](CCC4=CC(=O)CC[C@@H]43)[C@@H]1CC[C@@H]2OC(=O)CCc1ccccc1`, for which the Potency result in experiment [1], in experiment [4], in [5], in experiment [6], in experiment [7] and in experiment [8] was “inactive” throughout. Also, the Potency entry in [11], in [18] and in experiment [19] was “inactive” in each case. For the same compound, the call in [20] and in experiment [15] was inactive.

For the compound `CC(Cc1ccccc1)NCc1ccccc1Cl` (centres undefined), the Potency result in [3], in [4], in experiment [5], in [6], in experiment [7] and in [9] was “inactive” throughout. The Potency entry in experiment [11], in [18], in [13], in experiment [14] and in experiment [19] was “inactive” each time. Moreover, the compound was classed as inactive in experiment [20] and in experiment [15].
